# About 7,900 targets were measured; listed, in parts, are those with a hit and a random draw of the rest. About 0.6% of all pairs of compound and target were hits.
# Compound: NCC(=O)Nc1ccc(-n2nc(C(F)(F)F)cc2-c2ccc3c(ccc4ccccc43)c2)cc1
# Test: log2 fold change, soluble protein after heating vs DMSO (PISA); higher = thermal stabilisation; K562 cells, 10 uM, 30 min; active = over 0.2 and 3.5 SD of the protein, either way, in both replicates (recomputed)
# Summary of the method: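 K562 cells at 2×10^6 cells/mL were treated with 10 μM compound for 30 min. Aliquots were heated for 3 min across 48°C-58°C, pooled, and extracted in PBS with 0.5% NP-40 at 4°C; soluble protein was the supernatant after 21,000xg for 90 min. Soluble protein was quantified by TMTpro 16plex LC-MS/MS with channel sums equalised, and reported as log2 fold change in thermal stability against DMSO controls, with values from duplicates.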
# Sequence of UniProt P36406 (P36406 whole entry, looked up): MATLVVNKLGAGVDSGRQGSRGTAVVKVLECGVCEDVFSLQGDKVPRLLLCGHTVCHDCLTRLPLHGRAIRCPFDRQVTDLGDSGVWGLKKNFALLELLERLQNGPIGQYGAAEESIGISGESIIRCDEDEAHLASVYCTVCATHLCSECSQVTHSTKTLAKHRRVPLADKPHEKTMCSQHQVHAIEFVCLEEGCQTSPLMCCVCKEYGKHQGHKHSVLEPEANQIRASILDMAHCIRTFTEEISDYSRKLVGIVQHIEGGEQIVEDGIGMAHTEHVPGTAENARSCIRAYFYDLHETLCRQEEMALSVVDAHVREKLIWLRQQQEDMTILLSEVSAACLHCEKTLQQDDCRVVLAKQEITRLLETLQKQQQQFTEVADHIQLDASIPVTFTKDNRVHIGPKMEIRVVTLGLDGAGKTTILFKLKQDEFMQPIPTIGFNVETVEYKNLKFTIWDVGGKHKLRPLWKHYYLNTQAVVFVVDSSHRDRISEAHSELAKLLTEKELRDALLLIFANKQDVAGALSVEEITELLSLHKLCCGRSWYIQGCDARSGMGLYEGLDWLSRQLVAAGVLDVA
# Sequence of UniProt P61960 (P61960 whole entry, looked up): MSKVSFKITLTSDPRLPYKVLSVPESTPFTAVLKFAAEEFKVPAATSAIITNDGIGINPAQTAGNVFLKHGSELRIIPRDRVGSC
# Sequence of UniProt Q9Y5Z9 (Q9Y5Z9 whole entry, looked up): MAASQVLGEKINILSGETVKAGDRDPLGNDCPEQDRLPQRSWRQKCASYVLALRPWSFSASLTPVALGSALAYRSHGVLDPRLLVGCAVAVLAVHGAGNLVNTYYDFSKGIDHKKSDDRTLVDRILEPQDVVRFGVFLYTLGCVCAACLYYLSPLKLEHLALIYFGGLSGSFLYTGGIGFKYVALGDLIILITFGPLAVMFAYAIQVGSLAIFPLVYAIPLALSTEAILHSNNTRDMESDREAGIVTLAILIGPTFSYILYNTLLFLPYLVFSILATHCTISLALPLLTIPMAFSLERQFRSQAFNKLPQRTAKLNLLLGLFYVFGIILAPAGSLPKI
# Sequence of UniProt P30291 (P30291 whole entry, looked up): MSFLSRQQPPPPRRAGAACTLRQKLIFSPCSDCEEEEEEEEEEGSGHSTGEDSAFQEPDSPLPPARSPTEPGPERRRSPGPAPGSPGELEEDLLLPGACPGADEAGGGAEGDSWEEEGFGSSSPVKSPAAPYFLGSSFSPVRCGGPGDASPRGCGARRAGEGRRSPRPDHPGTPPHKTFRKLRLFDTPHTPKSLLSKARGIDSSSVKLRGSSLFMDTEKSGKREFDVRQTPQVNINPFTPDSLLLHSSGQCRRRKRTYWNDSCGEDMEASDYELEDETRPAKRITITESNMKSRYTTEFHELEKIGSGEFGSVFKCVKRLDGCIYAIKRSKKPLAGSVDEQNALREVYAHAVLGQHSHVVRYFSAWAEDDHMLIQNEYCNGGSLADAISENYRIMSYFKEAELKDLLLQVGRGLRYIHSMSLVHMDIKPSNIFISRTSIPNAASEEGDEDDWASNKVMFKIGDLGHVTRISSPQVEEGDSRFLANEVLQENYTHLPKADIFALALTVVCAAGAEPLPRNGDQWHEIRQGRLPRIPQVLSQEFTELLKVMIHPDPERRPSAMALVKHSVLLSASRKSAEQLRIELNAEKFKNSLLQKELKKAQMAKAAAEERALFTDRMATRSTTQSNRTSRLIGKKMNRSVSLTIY
# Sequence of UniProt Q641Q2 (Q641Q2 whole entry, looked up): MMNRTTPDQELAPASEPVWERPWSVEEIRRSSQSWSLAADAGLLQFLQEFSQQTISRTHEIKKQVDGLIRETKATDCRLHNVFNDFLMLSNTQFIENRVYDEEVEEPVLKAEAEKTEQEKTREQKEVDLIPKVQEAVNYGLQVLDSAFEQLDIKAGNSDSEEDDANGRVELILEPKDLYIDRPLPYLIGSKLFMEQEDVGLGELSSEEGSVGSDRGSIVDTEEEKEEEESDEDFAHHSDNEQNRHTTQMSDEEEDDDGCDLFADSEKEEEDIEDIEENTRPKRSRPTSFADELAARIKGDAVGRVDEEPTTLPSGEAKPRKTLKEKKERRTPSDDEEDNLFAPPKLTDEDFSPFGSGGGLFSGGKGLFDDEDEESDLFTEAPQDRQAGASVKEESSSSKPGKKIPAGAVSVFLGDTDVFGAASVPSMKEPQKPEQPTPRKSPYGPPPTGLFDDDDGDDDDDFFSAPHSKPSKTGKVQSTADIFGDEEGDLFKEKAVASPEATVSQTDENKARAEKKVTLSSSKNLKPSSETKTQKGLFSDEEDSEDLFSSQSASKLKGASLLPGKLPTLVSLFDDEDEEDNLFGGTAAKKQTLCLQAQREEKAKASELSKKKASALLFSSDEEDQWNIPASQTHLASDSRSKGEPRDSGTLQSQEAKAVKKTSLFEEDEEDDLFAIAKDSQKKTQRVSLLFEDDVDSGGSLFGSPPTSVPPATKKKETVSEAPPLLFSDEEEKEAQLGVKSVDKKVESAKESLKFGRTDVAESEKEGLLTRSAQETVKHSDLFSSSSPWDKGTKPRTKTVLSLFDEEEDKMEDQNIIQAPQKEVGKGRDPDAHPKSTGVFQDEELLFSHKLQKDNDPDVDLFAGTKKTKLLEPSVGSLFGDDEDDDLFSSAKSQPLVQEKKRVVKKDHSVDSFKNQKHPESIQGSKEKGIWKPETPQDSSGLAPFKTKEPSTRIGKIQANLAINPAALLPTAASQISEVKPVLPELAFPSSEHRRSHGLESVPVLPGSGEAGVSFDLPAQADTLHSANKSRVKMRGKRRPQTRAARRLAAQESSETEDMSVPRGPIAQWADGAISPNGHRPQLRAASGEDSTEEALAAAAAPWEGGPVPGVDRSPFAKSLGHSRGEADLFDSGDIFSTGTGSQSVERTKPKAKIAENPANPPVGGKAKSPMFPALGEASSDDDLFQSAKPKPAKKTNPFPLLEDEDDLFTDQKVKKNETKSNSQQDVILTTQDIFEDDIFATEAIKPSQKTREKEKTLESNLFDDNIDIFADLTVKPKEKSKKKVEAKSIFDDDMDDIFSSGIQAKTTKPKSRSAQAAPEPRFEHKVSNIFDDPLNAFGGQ
# Sequence of UniProt P98170 (P98170 whole entry, looked up): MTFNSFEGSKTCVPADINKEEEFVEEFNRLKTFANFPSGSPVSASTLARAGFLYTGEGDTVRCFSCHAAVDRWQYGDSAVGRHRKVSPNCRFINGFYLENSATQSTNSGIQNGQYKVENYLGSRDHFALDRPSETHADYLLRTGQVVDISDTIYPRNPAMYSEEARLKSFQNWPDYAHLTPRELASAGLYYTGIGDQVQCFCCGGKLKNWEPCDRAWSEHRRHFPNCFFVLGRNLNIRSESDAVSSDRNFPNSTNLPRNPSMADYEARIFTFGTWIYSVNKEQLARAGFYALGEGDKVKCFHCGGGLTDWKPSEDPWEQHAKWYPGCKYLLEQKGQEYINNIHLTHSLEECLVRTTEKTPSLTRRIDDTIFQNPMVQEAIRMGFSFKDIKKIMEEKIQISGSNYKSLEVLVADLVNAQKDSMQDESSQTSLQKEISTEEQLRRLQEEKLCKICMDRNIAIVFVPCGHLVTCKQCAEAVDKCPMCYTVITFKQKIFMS
# Sequence of UniProt Q9HCN3 (Q9HCN3 whole entry, looked up): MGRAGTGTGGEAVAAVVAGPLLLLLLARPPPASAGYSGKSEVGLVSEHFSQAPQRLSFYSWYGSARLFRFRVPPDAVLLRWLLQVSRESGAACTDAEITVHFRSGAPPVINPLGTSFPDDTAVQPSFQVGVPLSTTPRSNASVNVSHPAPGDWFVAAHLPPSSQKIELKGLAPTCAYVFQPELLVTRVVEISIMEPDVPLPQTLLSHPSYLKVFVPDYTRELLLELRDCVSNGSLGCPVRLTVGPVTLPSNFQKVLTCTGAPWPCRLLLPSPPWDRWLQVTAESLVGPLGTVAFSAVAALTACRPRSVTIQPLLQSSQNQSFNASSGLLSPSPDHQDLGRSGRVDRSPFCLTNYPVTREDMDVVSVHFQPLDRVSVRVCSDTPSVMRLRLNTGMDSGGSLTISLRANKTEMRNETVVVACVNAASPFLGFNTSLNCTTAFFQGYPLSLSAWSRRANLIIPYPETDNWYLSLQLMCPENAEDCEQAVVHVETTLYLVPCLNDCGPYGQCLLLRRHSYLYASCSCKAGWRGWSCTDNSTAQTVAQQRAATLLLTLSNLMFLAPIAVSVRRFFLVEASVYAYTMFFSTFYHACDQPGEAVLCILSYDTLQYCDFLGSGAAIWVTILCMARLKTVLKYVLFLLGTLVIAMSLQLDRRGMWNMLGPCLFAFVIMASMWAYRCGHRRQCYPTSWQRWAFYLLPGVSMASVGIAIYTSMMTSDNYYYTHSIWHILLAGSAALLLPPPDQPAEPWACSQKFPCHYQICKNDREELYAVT
# Sequence of UniProt Q9C037 (Q9C037 whole entry, looked up): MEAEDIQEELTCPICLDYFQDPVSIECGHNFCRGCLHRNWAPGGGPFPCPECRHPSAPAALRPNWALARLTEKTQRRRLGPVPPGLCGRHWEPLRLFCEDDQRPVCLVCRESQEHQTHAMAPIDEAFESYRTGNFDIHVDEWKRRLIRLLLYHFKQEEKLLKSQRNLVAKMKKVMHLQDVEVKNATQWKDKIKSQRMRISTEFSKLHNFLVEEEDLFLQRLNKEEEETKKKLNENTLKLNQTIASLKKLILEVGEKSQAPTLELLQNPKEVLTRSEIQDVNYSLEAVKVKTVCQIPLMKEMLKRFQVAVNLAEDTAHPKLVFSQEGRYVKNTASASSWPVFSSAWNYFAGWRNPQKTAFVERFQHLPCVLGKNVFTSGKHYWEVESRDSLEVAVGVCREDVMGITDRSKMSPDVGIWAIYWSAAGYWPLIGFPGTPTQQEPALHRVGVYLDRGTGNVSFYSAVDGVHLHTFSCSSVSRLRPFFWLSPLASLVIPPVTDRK
# Sequence of UniProt Q96HV5 (Q96HV5 whole entry, looked up): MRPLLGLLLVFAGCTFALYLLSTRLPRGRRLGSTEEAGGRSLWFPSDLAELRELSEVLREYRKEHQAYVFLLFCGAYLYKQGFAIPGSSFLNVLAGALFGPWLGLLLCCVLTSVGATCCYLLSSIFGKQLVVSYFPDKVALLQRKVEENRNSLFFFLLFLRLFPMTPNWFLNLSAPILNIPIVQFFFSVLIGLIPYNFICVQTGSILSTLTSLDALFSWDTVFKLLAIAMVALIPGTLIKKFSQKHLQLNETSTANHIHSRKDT
row,Target,log2 fold change
1,TRIM44 (UniProt Q96DX7),0.02 (inactive)
2,TRIM23 (UniProt P36406),-0.083 (inactive)
3,VPS28 (UniProt Q9UK41),-0.055 (inactive)
4,UBE2D1 (UniProt P51668),-0.039 (inactive)
5,WASHC2A (UniProt Q641Q2),0.021 (inactive)
6,UBE4B isoform 4 (UniProt O95155),-0.056 (inactive)
7,TRAPPC6B (UniProt Q86SZ2),0.007 (inactive)
8,TMEM9B (UniProt Q9NQ34),-0.111 (inactive)
9,TSPAN13 (UniProt O95857),0.03 (inactive)
10,TMEM8A (UniProt Q9HCN3),-0.048 (inactive)
11,WEE1 (UniProt P30291),-0.045 (inactive)
12,UNC119B (UniProt A6NIH7),0.038 (inactive)
13,TRIM4 (UniProt Q9C037),-0.294 (inactive)
14,UBIAD1 (UniProt Q9Y5Z9),-0.122 (inactive)
15,USP48 isoform 8 (UniProt Q86UV5),-0.125 (inactive)
16,TMEM164 (UniProt Q5U3C3),-0.248 (inactive)
17,UFM1 isoform 2 (UniProt P61960),-0.057 (inactive)
18,TUT4 (UniProt Q5TAX3),-0.349 (inactive)
19,TMEM41A (UniProt Q96HV5),-0.066 (inactive)
20,TMEM184C (UniProt Q9NVA4),-0.07 (inactive)
21,XIAP (UniProt P98170),-0.001 (inactive)
22,TMEM106B (UniProt Q9NUM4),-0.016 (inactive)

# Source: the supplement of paper PMC10849652
